Source: PubChem BioAssay
The list is not random: actives were taken first. Their share in the collection is about 7.4%.
SMN2 splice up = increases expression of the SMN2 splice variant | Potency, µM (highest dose often 46.1 µM), for the others: at the top dose activity change, positive = activation, hits mostly activators | HEK293 SMN2-luciferase splicing reporter, luminescence, 30-36 h | hit rate 2.8% among 210,000; also: % of control where 0% means no effect; nearly all actives have a fitted effect of over 55% in size
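HEK293 cells carry an SMN2 minigene-luciferase reporter in which exon 7 inclusion puts luciferase in frame. Cells were seeded at 2000 cells/well, attached for 10-12 hours, then exposed to compounds for 30-36 hours at 37C before ONE-Glo luminescence.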
ELG1 genotoxic = inducers of genotoxicity in HEK293T ELG1-luciferase cells | HEK293T ELG1-luciferase reporter, luminescence, 16 h | AID 504466 | Potency, µM (series often up to 46 µM), for the others: top-dose activity change, positive = activation, actives largely listed as activators | hit rate 1.3% among 330,000; also: % of control where 0% means no effect; nearly all actives have a fitted effect of over 60% in size
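Reporter readout depends on ELG1 protein level, which increases with genetic stress. After 16 hr compound exposure at 37 °C, luciferase activity was quantified using ONE-Glo.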
NPC1 promoter act = activates the NPC1 promoter. Potency, µM (top dose mostly 9.22 µM), inactives show at the highest dose activation, usual class: activators. Huh7 NPC1 promoter luciferase reporter, 24 h. hit rate 2.4% among 320,000; also: % of control where 0% means no effect; nearly all actives have a fitted effect of over 60% in size
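Readout is luciferase luminescence, reflecting NPC1 promoter activation in stably transfected Huh7 cells after 24 h compound exposure at 37 °C in reduced-serum medium with 10% FBS.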
FLuc modulator = counter-screen for miR-21 project: firefly luciferase inhibitors or activators | P08659 | purified FLuc, Km substrates, luminescence inhibition | Potency, µM (top dose mostly 57.5 µM), for inactives: at the highest dose activity change, negative = inhibition, hits mostly inhibitors | hit rate 6.9% among 360,000;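 also: plate controls were vehicle for no effect and reference inhibitor for full effect; nearly all actives have a fitted effect of over 55% in size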
Target sequence (P08659 whole entry, looked up): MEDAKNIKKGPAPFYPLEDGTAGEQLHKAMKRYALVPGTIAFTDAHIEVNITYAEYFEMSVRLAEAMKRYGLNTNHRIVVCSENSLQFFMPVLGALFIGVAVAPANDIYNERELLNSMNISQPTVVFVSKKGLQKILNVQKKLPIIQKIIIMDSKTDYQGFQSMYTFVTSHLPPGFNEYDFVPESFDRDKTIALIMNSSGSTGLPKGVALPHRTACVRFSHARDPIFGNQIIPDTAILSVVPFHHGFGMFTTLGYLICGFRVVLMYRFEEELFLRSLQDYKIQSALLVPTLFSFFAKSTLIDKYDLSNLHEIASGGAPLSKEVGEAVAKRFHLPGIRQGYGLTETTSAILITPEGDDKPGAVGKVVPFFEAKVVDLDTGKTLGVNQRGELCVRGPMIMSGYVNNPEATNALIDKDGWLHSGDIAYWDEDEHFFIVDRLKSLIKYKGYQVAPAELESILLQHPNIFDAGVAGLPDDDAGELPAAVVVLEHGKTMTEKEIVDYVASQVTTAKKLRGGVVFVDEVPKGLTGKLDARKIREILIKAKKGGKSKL
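Purified P. pyralis luciferase, 10 nM final, with Km-level 10 uM D-luciferin and 10 uM ATP in 50 mM Tris acetate pH 7.5, 10 mM Mg acetate, 0.01% Tween-20, 0.05% BSA; 6-point qHTS titration about 60 µM downward; luminescence read.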
Rab9 prom act = activates the Rab9 promoter; Huh7 Rab9 promoter-luciferase reporter, luminescence, 24 h; Potency, µM (highest dose often 9.22 µM), for inactives: top-dose activation, negative = inhibition, usual class: activators; AID 485297; hit rate 2.8% among 320,000; also: % of control where 0% means no effect; nearly all actives have a fitted effect of over 60% in size
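Quantitative HTS format; Huh7 Rab9-luciferase reporter cells (1500/well) receive compound 2 h post-plating, incubate 24 h at 37 °C, then get luciferase reagent for 10 min before luminescence reading.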
* marks the source's active call; other numbers are inactive results; ? = inconclusive; . = not tested or not shown; ! = not active in a repeat; [ ] = remark or other dose. Calls follow the shape of the dose curve; as a rule, active = well fitted curve in the direction sought with a large enough effect; inconclusive = small, poorly fitted or top-dose-only effect, or another doubt; inactive = no such curve, though single readings can be large; an effect the other way counts as inactive or inconclusive. Potency is read from the fitted curve at half-maximal effect.

SMILES	SMN2 splice up	ELG1 genotoxic	NPC1 promoter act	FLuc modulator	Rab9 prom act
O=C(Nc1nc2c(s1)CN(Cc1ccccc1)CC2)C1CCC1	?	?	?	24µM*	4.5µM*
CCCNC(=O)OCCC12CC3CC(CC(C3)C1)C2	7%	?	16%	12µM*	17%
O=C(CCCCCN1C(=O)c2cccc3cccc(c23)C1=O)NC1CCS(=O)(=O)C1 (centres undefined)	.	5%	-5%	15µM*	-2%
COc1ccc(NC2=NCCCCC2)cc1	.	-2%	1%	1%	-1%
CCOc1ccc(N2CC(C(=O)NCCc3ccc(F)cc3)CC2=O)cc1 (centres undefined)	.	-10%	0%	0%	2%
CCn1ccc2cc(S(=O)(=O)N3CCC(C(=O)NCCc4ccccc4Cl)CC3)ccc21	.	.	.	-1%	.
O=C1c2cccc3cccc(c23)C(=O)N1CCc1ccccc1	14µM*	4%	26%	13µM*	?
CCN(CCn1cccn1)C(=O)c1cc(COc2ccc(F)cc2Cl)on1	-7%	0%	-1%	?	-3%
CCCn1c(=N)c(C(=O)NC(C)c2ccccc2)cc2c(=O)n3ccccc3nc21 (centres undefined)	.	.	.	-1%	.
Cc1ccc(NC(=O)c2cncc(Br)c2)cc1S(=O)(=O)N(C)C	11µM*	?	?	9.5µM*	?
Nc1ccn(CC(=O)NCCNc2ccc([N+](=O)[O-])cn2)c(=O)n1	.	3%	-2%	-1%	-9%
CCOC(=O)Nc1ccc(Oc2ccccc2)cc1	7%	18µM*	?	13µM*	?
CS(=O)(=O)Nc1ccc(C(=O)Nc2ccc3c(c2)OCCO3)cc1	?	?	?	19µM*	?
C/C(=N\Nc1ccccn1)c1ccc(C(C)C)cc1	?	13%	?	9.5µM*	?
Cc1ccc(NC(=O)c2ccccc2OCC(=O)Nc2cccc(Cl)c2C)nc1	5%	-2%	-3%	-1%	1%
COc1ccc(-c2cc(C(=O)NC(C)c3ccccn3)c3ccccc3n2)cc1OC (centres undefined)	.	-4%	-1%	7.6µM*	-6%
COc1cccc2cc(C(=O)c3ccc([N+](=O)[O-])cc3)oc12	14%	8%	24%	?	?
O=C(Nc1nccc(-c2cccs2)n1)c1cccs1	?	?	2.8µM*	19µM*	?
Cc1ccccc1C(=O)Nc1nnc(S(=O)(=O)N2CCCCCC2)s1	.	0%	-7%	13µM*!	0%
O=C(O)c1ccc(/C=N/NC(=O)c2ccc3c(c2)OCCO3)cc1	.	?	0%	6.7µM*	1%
Cc1c(Cc2ccccc2)c(=O)oc2cc(OCC(=O)NCC3CCC(C(=O)O)CC3)ccc12 (centres undefined)	.	-3%	1%	-16%	-4%
COc1ccc(OC)c(CNC(=O)Cc2ccc(NC(=O)N3CCSc4ncccc43)cc2)c1	.	.	.	-13%	.
Cc1ccc(OCC(=O)Nc2cccc(OCc3cc(=O)n4cccc(C)c4n3)c2)cc1C	.	.	.	-12%	.
COc1ccc(NC(=O)CSc2nc(-c3ccco3)cc(C(F)(F)F)n2)cc1	3%	.	.	-2%	.
c1ccc(Nc2nc3ccccc3[nH]2)nc1	?	?	?	24µM*	3.5µM*
SMILES	SMN2 splice up	ELG1 genotoxic	NPC1 promoter act	FLuc modulator	Rab9 prom act
O=C(COc1ccc(Cl)cc1)N1CCCCCCC1	.	1%	17%	-16%	19%
COc1ccc(-c2nsc(NC(=O)c3oc4ccc(Cl)cc4c3C)n2)cc1	4%	.	.	-16%	.
COc1cc(C=O)ccc1OCCOCCOc1cc(C)ccc1Cl	.	-3%	-1%	-12%	-3%
Cc1nn2cc(-c3cccc(Cl)c3)cnc2c1Br	?	?	-10%	?	2%
O=C(Nn1cnnc1)c1cc2c(s1)CCCC2	7%	4%	7%	21µM*	2%
Cc1ccc(C(=O)Nc2ccc(-c3csc(C)n3)cc2)cc1	140%	?	2.2µM*	?	?
O=C1CC(C(=O)O)S/C(=N\N=C\c2ccc(Br)cc2)N1 (centres undefined)	.	0%	-1%	17µM*	0%
COc1cccc2sc(NC(=O)c3ccc(Br)s3)nc12	-7%	?	?	2.4µM*	?
CCOC(=O)c1cnc(SCc2cccc(C)c2)nc1N	?	16µM*	29%	?	30%
CCN(c1cccc(C)c1)S(=O)(=O)c1nnc(NC(=O)C2CCCCC2)s1	.	.	.	15µM*	.
C=CCNC(=O)c1ccc(NC(=O)C2=CSCCO2)cc1	.	?	0.89µM*	12µM*	0.79µM*
C/C(NC(=O)c1ccccc1)=C1/C(=O)CC2C1C2(C)C (centres undefined)	-4%	?	29%	15µM*	?
CCC(=O)Nc1nnc(CCc2ccccc2)s1	?	8%	-1%	-7%	11%
Cc1ccc2nc(NC(=O)c3ccc(Cn4cc(Cl)cn4)o3)sc2c1	-32%	1%	10%	7.6µM*	14%
Cc1nc2cc(NC(=O)c3ccc(Cl)cc3)ccc2n1C	.	1µM*	0.28µM*	4.3µM*	0.28µM*
COc1ccc(CNC(=O)c2ccccc2NC(=O)C2=CSCCO2)c(OC)c1	.	-11%	-6%	2%	-1%
COc1cccc(N2CCN(C(=O)Cn3ncc4c3-c3ccccc3OC4)CC2)c1	-1%	.	.	4%	.
COCC(=O)C(C(=O)OC)[C@H](CCc1ccccc1)NC(=O)OC (some centres undefined)	1%	.	.	.	.
COc1ccccc1/C=C/C(=O)NCCc1ccccn1	.	?	?	13µM*	2.8µM*
Cc1cccc(NC(=O)CN2C(=O)N/C(=C/c3cc(C)n(-c4cccnc4)c3C)C2=O)c1	-50%	?	9%	1%	-2%
O=C1CC(c2ccc(F)cc2)Cc2nc(N3CCc4ccccc43)ncc21 (centres undefined)	-12%	0%	2%	-4%	3%
COc1cc(/C=C2/C(=O)N(c3ccc(Br)cc3)N=C2C)cc([N+](=O)[O-])c1O	.	1%	2%	?	5%
C=CCC1(N(C(C)=O)c2ccccc2C)CCCCC1	.	-1%	0%	-3%	-12%
Cc1ccc(C(=O)Nc2nnc(S(=O)(=O)N(C)Cc3ccc(Cl)cc3)s2)cc1	.	.	.	-18%	.
COC(=O)C1=C(O)/C(=C\c2cc(C)n(-c3ccccc3F)c2C)N=C1C	2%	?	7%	0.85µM*	27%
COc1cc(-c2cc(C(=O)Nc3ccc(O)cc3)c3ccccc3n2)cc(OC)c1OC	.	-10%	3%	?	-8%
COc1cccc(C(=O)Nc2sc3c(c2C(=O)O)CCCC3)c1	.	-1%	5%	21µM*	12%
CCc1nnc2c(NCCc3ccccc3)nc3ccccc3n12	.	-4%	-5%	-3%	-1%[1.84 µM]
CN1CCN(C(=O)CSc2nc3ccc(NC(=O)c4ccccc4F)cc3s2)CC1	.	2%	17%	19µM*	15%
